Experimental data published in PubChem BioAssay (EPA / NIEHS).
Records with an inconclusive call do not appear. Active and inactive are the calls of the source. The calls were made as follows: active = hit-call score of the fitted dose curve at least 0.9, where 1 is the maximum; inconclusive = response in the unintended direction; inactive = score below 0.9.

Tests used:
[1] = target: chimpanzee Androgen Receptor (AR), AR (gene 747460) (UniProt O97775); assay: NVS_NR_cAR: NovaScreen (NVS) Nuclear Receptor Binding Assay for chimpanzee Androgen Receptor (AR) (AID 2283346);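 also: radioligand displacement from AR measured by scintillation counting in a cell-free assay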
Chain of chimpanzee Androgen Receptor (AR), AR (gene 747460) (O97775 whole entry, looked up): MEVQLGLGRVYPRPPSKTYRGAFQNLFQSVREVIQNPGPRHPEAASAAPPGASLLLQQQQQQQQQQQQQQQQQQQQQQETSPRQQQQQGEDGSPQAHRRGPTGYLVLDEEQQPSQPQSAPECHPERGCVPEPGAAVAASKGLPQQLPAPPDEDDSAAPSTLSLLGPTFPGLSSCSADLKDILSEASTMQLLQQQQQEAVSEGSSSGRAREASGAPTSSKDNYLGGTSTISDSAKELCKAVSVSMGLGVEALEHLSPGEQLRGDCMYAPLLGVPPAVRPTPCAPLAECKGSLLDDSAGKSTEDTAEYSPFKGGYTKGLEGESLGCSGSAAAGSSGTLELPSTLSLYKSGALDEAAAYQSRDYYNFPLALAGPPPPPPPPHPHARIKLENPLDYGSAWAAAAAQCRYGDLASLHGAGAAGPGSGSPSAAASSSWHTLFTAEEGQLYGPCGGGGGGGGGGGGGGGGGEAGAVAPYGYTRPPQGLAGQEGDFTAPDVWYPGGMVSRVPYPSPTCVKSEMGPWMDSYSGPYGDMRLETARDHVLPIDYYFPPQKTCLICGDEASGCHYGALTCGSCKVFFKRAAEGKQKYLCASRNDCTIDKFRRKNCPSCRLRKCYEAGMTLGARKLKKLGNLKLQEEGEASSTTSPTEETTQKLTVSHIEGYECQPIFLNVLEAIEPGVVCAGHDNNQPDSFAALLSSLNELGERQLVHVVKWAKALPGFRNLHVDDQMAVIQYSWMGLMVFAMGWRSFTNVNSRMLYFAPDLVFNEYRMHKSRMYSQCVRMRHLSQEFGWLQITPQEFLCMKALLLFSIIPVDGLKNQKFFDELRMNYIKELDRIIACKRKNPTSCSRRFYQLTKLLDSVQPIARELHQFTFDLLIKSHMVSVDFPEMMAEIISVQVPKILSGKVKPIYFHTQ
Method in brief: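 Cell-free radioligand displacement using receptor protein extracted from Sf9/Sf21 cells; bound radioligand measured by scintillation counting 72 hours after chemical dosing. Loss of signal versus DMSO baseline indicates binding; primary screen single-concentration in duplicate at 25 uM, actives followed in concentration series.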

[2] = target: Estrogen receptor (Homo sapiens) (UniProt P03372); assay: OT_ER_ERaERa_1440: Odyssey Thera (OT) 24-hour HEK293T Protein-Complementation Assay for Estrogen Receptor-alpha/-alpha Homodimer (AID 2283349);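 also: hits raise fluorescence above DMSO for agonists and antagonists alike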
Chain of Estrogen receptor (Homo sapiens) (P03372 whole entry, looked up, the tested form may be a part): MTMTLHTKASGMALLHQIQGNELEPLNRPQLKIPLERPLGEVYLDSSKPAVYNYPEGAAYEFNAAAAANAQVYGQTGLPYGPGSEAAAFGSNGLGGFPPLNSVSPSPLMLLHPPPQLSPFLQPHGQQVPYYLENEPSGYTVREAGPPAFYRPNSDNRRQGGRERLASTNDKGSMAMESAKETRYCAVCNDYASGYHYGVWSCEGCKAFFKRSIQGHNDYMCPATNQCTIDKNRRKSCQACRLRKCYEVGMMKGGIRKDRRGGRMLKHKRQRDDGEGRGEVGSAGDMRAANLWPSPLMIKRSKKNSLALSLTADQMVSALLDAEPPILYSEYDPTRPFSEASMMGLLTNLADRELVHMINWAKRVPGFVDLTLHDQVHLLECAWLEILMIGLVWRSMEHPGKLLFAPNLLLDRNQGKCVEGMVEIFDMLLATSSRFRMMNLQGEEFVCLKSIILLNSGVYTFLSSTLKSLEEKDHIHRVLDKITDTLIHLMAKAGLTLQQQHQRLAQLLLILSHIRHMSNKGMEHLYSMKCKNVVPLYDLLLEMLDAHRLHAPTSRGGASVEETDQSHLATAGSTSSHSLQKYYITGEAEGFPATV
Method in brief: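 Stably transfected HEK293T; ERα LBD homodimer PCA. 24 h dosing, fluorescence intensity read, gain-of-signal vs DMSO.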

[3] = target: Estrogen receptor (Homo sapiens) (UniProt P03372); assay: OT_ER_ERaERa_0480: Odyssey Thera (OT) 8-hour HEK293T Protein-Complementation Assay for Estrogen Receptor-alpha/-alpha Homodimer (AID 2283351);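 also: rise in fluorescence from reassembled reporter fragments on ERα LBD homodimer in nucleus or whole cell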
Method in brief: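 Cells were treated for 8 hours, then imaged on a laser scanning plate cytometer. Complementation of reporter fragments fused to the human ERα ligand-binding domain (residues 310-547) in HEK293T gave fluorescence, and gain of signal over vehicle was fitted.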

[4] = target: T1, Estrogen receptor (Homo sapiens) + Estrogen receptor beta (Homo sapiens) (UniProt P03372+Q92731); assay: OT_ER_ERaERb_0480: Odyssey Thera (OT) 8-hour HEK293T Protein-Complementation Assay for Estrogen Receptor-alpha/-beta Heterodimer (AID 2283352)
T1 sequence (P03372 whole entry, looked up, the tested form may be a part): as above
T1 sequence (Q92731 whole entry, looked up, the tested form may be a part): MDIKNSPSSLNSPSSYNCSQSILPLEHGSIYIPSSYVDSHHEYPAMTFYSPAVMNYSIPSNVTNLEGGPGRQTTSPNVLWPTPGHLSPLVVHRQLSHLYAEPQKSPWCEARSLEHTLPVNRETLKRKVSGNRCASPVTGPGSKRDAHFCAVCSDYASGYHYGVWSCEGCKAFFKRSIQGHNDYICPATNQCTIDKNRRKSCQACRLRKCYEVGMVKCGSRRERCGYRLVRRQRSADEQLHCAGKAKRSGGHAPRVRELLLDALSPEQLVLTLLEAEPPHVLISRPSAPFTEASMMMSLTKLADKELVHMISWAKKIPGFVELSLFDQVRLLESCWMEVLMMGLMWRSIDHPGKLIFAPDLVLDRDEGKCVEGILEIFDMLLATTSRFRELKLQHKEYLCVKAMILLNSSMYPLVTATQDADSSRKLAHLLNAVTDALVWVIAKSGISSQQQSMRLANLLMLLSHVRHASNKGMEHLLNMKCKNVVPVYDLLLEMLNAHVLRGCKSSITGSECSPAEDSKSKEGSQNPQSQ
Method in brief: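 HEK293T protein-fragment complementation assay of ER-alpha/ER-beta LBD heterodimerisation, read 8 h after dosing. Mean nuclear/cytoplasmic fluorescence intensity measured by laser scanning cytometry; gain of signal fitted relative to DMSO.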

[5] = target: T1, Estrogen receptor (Homo sapiens) + Estrogen receptor beta (Homo sapiens); assay: OT_ER_ERaERb_1440: Odyssey Thera (OT) 24-hour HEK293T Protein-Complementation Assay for Estrogen Receptor-alpha/-beta Homodimer (AID 2283356);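 also: heteromer of ER alpha and ER beta binding domains; hits raise reporter fluorescence and both agonists and antagonists give an increase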
Method in brief: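 HEK293T stably expressing a PCA of ER alpha LBD (aa 310-547) and ER beta LBD (aa 263-489). After 24 h compound exposure, mean fluorescence intensity in nucleus (agonists) or nucleus and cytoplasm (antagonists) measured by laser scanning cytometry versus vehicle.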

[6] = target: Estrogen receptor beta (Homo sapiens) (UniProt Q92731); assay: OT_ER_ERbERb_0480: Odyssey Thera (OT) 8-hour HEK293T Protein-Complementation Assay for Estrogen Receptor-beta/-beta Homodimer (AID 2283357);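 also: active means signal gain over DMSO baseline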
Chain of Estrogen receptor beta (Homo sapiens) (Q92731 whole entry, looked up, the tested form may be a part): as above
Method in brief: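 Fluorescence gain from complemented reporter fragments on ER-beta LBD homodimer in HEK293T was quantified against DMSO controls after 8 h treatment, fixation in 4% formaldehyde and Draq5 staining.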

[7] = target: bovine Estrogen Receptor (ER), ESR1 (gene 407238) (UniProt P49884); assay: NVS_NR_bER: NovaScreen (NVS) Nuclear Receptor Binding Assay for bovine Estrogen Receptor (ER) (AID 2283345);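 also: actives lower the bound radioligand count which means they displace the ER ligand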
Chain of bovine Estrogen Receptor (ER), ESR1 (gene 407238) (P49884 whole entry, looked up): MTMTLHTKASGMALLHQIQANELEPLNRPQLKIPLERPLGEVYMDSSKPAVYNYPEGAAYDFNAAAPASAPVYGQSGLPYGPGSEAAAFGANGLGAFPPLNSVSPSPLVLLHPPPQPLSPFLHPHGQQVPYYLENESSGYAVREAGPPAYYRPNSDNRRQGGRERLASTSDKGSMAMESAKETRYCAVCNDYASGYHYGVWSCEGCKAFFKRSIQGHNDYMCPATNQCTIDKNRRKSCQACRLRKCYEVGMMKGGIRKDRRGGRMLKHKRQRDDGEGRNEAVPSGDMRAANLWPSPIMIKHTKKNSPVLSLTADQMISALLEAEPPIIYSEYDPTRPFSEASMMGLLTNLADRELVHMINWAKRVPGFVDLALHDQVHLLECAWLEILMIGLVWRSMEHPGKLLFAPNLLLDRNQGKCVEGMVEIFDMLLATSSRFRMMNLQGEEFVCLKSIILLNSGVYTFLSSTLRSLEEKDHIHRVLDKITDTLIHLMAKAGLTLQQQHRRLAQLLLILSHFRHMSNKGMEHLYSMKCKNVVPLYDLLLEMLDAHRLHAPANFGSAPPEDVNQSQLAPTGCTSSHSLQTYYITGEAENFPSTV
Method in brief: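 Displacement of a radioligand from estrogen receptor in bovine uterine membrane preparations; scintillation signal taken at 18 hours, DMSO as baseline. Single-concentration duplicates (25 uM) preceded concentration-response follow-up of actives.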

[8] = target: Estrogen receptor (Homo sapiens) (UniProt P03372); assay: NVS_NR_hER: NovaScreen (NVS) Nuclear Receptor Binding Assay for human Estrogen Receptor (ER) (AID 2283348)
Method in brief: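 Radiodetection of ligand displacement in a lysate-based, cell-free format using MCF7 extracts, read at 18 hours. Duplicate 25 uM primary testing, then concentration series for actives.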

[9] = target: PGR (gene 5241) (UniProt P06401); assay: NVS_NR_hPR: NovaScreen (NVS) Nuclear Receptor Binding Assay for human Progestron Receptor (PR) (AID 2283360)
Chain of PGR (gene 5241) (P06401 whole entry, looked up): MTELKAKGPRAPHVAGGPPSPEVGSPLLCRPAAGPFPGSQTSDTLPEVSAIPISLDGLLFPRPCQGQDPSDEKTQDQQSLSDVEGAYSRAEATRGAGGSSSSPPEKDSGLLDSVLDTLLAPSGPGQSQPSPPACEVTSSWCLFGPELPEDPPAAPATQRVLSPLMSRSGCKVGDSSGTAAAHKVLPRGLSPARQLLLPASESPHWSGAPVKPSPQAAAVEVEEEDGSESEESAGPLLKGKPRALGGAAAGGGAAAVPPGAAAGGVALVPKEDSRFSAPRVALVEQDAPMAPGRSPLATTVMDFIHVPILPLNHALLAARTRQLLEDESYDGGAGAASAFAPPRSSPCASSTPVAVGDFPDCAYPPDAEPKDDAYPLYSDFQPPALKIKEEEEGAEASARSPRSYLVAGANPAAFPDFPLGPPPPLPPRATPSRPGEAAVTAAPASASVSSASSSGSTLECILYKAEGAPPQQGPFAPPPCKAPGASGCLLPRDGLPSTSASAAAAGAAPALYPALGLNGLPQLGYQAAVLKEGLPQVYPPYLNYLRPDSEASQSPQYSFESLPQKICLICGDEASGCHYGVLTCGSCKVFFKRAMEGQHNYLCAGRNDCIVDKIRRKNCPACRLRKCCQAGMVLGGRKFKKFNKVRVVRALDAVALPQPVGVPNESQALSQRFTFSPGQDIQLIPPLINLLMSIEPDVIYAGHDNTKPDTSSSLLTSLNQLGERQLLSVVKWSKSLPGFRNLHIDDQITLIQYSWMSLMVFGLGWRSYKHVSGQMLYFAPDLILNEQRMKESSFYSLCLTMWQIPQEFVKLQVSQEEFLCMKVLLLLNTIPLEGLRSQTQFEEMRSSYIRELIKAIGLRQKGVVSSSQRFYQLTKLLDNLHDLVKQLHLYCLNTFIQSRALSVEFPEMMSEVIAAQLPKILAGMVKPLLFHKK
Method in brief: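 T47D-derived receptor preparation, cell-free, with tritiated or iodinated radioligand displacement measured by scintillation 18 h post-dosing. Single 25 uM duplicate screen, then concentration series; signal loss relative to DMSO.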

[10] = target: human Constitutive Androstane Receptor (CAR), NR1I3 (gene 9970) (UniProt Q14994); assay: NVS_NR_hCAR_Antagonist: NovaScreen (NVS) Nuclear Receptor Binding Assay for human Constitutive Androstane Receptor Antagonism (CAR) (AID 2283344)
Method in brief: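 Single 25 uM duplicate primary screen, with concentration-series follow-up on actives. Cell-free binding format run in antagonist mode, TR-FRET signal taken 1 h post-dose; activity is signal loss relative to DMSO.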

[11] = target: Androgen Receptor/SRC-1 Co-activator, AR (gene 367) (UniProt P10275); assay: OT_AR_ARSRC1_0960: Odyssey Thera (OT) 16-hour HEK293T Protein-Complementation Assay for Androgen Receptor/SRC-1 Co-activator (AID 2283353);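 also: actives raise the signal above DMSO so potency reflects increased AR and SRC-1 complex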
Chain of Androgen Receptor/SRC-1 Co-activator, AR (gene 367) (P10275 whole entry, looked up, the tested form may be a part): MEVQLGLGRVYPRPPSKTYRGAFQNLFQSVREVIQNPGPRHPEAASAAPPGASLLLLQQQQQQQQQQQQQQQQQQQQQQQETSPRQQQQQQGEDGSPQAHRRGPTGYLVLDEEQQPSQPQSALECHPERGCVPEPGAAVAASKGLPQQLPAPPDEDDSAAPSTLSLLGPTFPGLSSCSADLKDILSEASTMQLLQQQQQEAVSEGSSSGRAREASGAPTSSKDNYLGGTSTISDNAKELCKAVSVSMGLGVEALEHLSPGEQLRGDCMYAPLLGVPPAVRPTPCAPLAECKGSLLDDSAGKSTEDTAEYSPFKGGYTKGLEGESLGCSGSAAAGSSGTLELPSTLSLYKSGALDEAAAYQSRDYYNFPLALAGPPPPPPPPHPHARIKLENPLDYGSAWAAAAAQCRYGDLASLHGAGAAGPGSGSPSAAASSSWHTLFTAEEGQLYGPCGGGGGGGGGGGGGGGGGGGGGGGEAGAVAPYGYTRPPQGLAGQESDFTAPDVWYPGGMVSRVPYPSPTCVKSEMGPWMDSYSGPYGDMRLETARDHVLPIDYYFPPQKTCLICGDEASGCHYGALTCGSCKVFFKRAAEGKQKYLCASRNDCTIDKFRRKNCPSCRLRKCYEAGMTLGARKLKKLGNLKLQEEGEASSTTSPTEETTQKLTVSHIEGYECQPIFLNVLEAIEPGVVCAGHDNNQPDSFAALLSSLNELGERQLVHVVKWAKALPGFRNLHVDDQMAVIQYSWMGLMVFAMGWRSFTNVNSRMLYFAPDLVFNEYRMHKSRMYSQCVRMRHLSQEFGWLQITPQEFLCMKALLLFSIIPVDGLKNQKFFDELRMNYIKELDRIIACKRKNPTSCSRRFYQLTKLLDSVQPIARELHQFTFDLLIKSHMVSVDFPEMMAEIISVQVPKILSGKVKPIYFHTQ
Method in brief: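 Stable HEK293T line carries AR and SRC-1 each linked to a Venus fragment; chemicals are applied for 16 h, cells imaged at two wavelengths, and the 488 nm nucleus/cytoplasm ratio is taken as the signal, rising relative to DMSO.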

[12] = target: Androgen Receptor/SRC-1 Co-activator, AR (gene 367) (UniProt P10275); assay: OT_AR_ARSRC1_0480: Odyssey Thera (OT) 8-hour HEK293T Protein-Complementation Assay for Androgen Receptor/SRC-1 Co-activator (AID 2283354);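 also: hits raise the complementation signal above DMSO so AC50 marks enhancers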
Method in brief: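 After 8 h dosing, stably expressing HEK293T cells with split-Venus AR/SRC-1 fusions were imaged (488, 635nm). The 488nm N/C ratio per image gave the endpoint, analysed in the positive direction against DMSO.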

[13] = target: human Peroxisome Proliferator-activated Receptor alpha (PPARa), PPARA (gene 5465) (UniProt Q07869); assay: NVS_NR_hPPARa: NovaScreen (NVS) Nuclear Receptor Binding Assay for human Peroxisome Proliferator-activated Receptor alpha (PPARa) (AID 2283359);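 also: activity means loss of TR-FRET signal versus DMSO baseline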
Chain of human Peroxisome Proliferator-activated Receptor alpha (PPARa), PPARA (gene 5465) (Q07869 whole entry, looked up): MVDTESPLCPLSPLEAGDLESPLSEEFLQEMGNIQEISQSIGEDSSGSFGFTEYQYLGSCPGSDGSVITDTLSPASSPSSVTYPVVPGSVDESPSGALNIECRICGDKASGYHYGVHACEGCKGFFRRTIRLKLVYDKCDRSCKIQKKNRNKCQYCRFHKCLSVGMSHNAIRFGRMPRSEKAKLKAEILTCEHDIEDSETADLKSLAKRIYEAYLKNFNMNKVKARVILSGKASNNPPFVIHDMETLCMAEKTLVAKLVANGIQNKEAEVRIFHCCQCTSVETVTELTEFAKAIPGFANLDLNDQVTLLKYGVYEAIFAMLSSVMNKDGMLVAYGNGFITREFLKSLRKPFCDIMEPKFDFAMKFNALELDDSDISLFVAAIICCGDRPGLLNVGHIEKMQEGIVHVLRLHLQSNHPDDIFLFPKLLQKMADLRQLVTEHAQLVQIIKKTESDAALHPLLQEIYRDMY
Method in brief: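 One-hour incubation, cell-free extracted protein, TR-FRET binding readout; signal loss vs DMSO scored. Screen: 25 uM duplicates, confirmatory dose series for actives.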

[14] = test system: guinea pig Histamine Receptor (H2), gene 100729734; assay: NVS_GPCR_gH2: NovaScreen (NVS) G Protein-Coupled Receptor Assay for guinea pig Histamine Receptor (H2) (AID 2283342)
Method in brief: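 Guinea pig striatal membrane preparation with specific radioligand; bound counts measured by filtration and scintillation 1 h post-dosing, DMSO as baseline. Chemicals passing a 25 uM duplicate screen were titrated to a 50 uM maximum.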

[15] = target: rat Glutamate, MK-801 Agonist Site (GluNMDA_MK801), Grin1 (gene 24408) (UniProt P35439); assay: NVS_LGIC_rGluNMDA_MK801_Agonist: NovaScreen (NVS) Ligand-Gated Ion Channel Assay for rat Glutamate, MK-801 Agonist Site (GluNMDA_MK801) (AID 2283340)
Method in brief: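 Rat forebrain membrane preparation; MK-801-site radioligand binding read by filtration and scintillation after 1.5 h. Single-point 25 uM duplicate screen, followed by singleton concentration series to 50 uM max; DMSO baseline.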

[16] = target: bovine Gamma-Aminobutyric Acid Type A Receptor Agonist (GABAR Agonist), GABRA1 (gene 780973) (UniProt P08219); assay: NVS_LGIC_bGABAR_Agonist: NovaScreen (NVS) Ligand-Gated Ion Channel Assay for bovine Gamma-Aminobutyric Acid Type A Receptor Agonist (GABAR Agonist) (AID 2283338)
Method in brief: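 Radioligand binding to bovine cerebellar membranes in agonist format, read by filter-based scintillation counting after 1 h. Primary screen in duplicate at 25 uM, with actives followed in concentration series. Gain of signal versus DMSO.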

Measured: AC50

c1ccc2c(c1)-c1cccc3c1c-2cc1ccccc13
inactive: [1] | [2] | [3] | [4] | [5] | [6]

C[C@]12C=CC(=O)C=C1CC[C@H]1[C@@H]3C[C@@H](O)[C@](O)(C(=O)CO)[C@@]3(C)C[C@H](O)[C@@]12F
active: [1] 32.6 µM | [8] 38.3 µM
inactive: [7] | [2] | [3] | [9]

CCCCCCCCCCCCCCCCOS(=O)(=O)O
inactive: [10] | [2] | [3] | [4] | [11] | [12] | [5] | [6] | [13]

O=C(O)c1cccc(C[C@@H]2COc3ccc(OCc4nc5cc(F)ccc5s4)cc3[C@@H]2O)c1
active: [1] 20.8 µM
inactive: [7] | [2] | [3] | [5] | [6] | [13]

Cc1ncc([C@@H](CCCCCCc2ccc3c(n2)NCCC3)CC(=O)O)cn1
inactive: [2] | [3] | [4] | [5] | [6] | [13]
active: [14] 25 µM

Cn1c(=O)c2[nH]cnc2n(C)c1=O
inactive: [2] | [3]

c1ccc(C(O[C@@H]2CCCN(CCc3ccc4c(c3)OCO4)C2)c2ccccc2)cc1
active: [14] 0.337 µM | [2] 68.3 µM | [4] 31.5 µM | [5] 62.5 µM
inactive: [15] | [7] | [1] | [8] | [3] | [6] | [9]

Cc1cccc(O)c1C
inactive: [7] | [8] | [2] | [3] | [4] | [5] | [6]

CCCC(CCC)C(=O)O
inactive: [8] | [2] | [3]

Nc1ccn([C@@H]2O[C@H](CO)[C@@H](O)[C@@H]2O)c(=O)n1
active: [8] 22.5 µM
inactive: [2] | [3]

COS(C)(=O)=O
inactive: [7] | [8] | [2] | [3]

CC1(C)C(=O)N(Cl)C(=O)N1Cl
inactive: [2]

NNC(=O)c1ccncc1
inactive: [8] | [2] | [3] | [4] | [5] | [6]

OCC(CO)(CO)CO
active: [8] 3.49 µM
inactive: [7] | [2] | [3] | [4] | [5] | [6]

CC(=O)c1ccccc1
inactive: [16] | [2] | [3]
